Reference: PubChem BioAssay (NCATS)
Values joined by “and” are separate entries in the source; they are usually repeats but may differ in a detail not shown here. Equal values may be shown once. Results filed as inconclusive are left out. Some structures have more than one record in an assay (separate samples or runs), and their calls can disagree. Active and inactive are the calls of the source. The call rests on the fitted dose curve; in most records, active means well fitted curve in the direction sought with a large enough effect; inconclusive means small, poorly fitted or top-dose-only effect, or another doubt; inactive means no such curve, though single readings can be large; an effect the other way counts as inactive or inconclusive.

Assay: P-glycoprotein substrates identified in KB-8-5-11 adenocarcinoma cell line, qHTS therapeutic library screen (AID 1346987); further: nearly all actives have a fitted effect of over 65% in size; on activity change, negative = cytotoxicity: on the % scale 0 is the no-effect control and ±100 the full control effect
Conditions: KB-8-5-11 (P-gp overexpressing) viability, CellTiter-Glo, 72 h; series mostly up to 44.5 µM; activity change, negative = cytotoxicity: at the top concentration
Summary of the method: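 P-gp-mediated resistance screen: KB-8-5-11 cells treated 72 h with compounds in dose-response. CellTiter-Glo viability.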
Potency means the concentration at half of the fitted maximal effect.

| Compound | activity change, negative = cytotoxicity | Potency | outcome |
| --- | --- | --- | --- |
| CCC=CC[C@H]1C(=O)CC[C@@H]1CC(=O)OC | 8.2% (inactive) | – | – |
| N[C@@H](CC(=O)N1CCn2c(nnc2C(F)(F)F)C1)Cc1cc(F)c(F)cc1F | 4.9% (inactive) | – | – |
| CCCCOCCOc1nc(-c2ccc(C(=O)O)c(F)c2)sc1C | -7.66% (inactive) | – | – |
| CN[C@@H](C)[C@H]1[C@H](O)C[C@@]2(C)[C@@H]3CC[C@H]4C(C)(C)[C@@H](NC)CC[C@@]45C[C@@]35CC[C@]12C | – | inactive | – |
| NC[C@H]1O[C@H](O[C@@H]2[C@@H](O)[C@@H](O[C@H]3O[C@H](CO)[C@@H](O)[C@H](N)[C@@H]3O)[C@H](N)C[C@@H]2N)[C@H](O)[C@@H](O)[C@H]1O | 9.06% (inactive) | – | – |
| OC1CCC(Nc2ncc3nc(Nc4c(F)cc(F)cc4F)n([C@@H]4CCOC4)c3n2)CC1 (stereo partly drawn) | – | – | inactive |
| CC=C1C2C=C(C)CC1(N)c1ccc(=O)[nH]c1C2 (stereo not drawn) | – | – | inactive |
| CC(C)CN(C[C@H](O)[C@H](Cc1ccccc1)NC(=O)O[C@H]1CCOC1)S(=O)(=O)c1ccc(N)cc1 | -19.9% (inactive) | – | – |
| Cc1ccc(S(=O)(=O)Nc2nc3ccccc3nc2Nc2ccc3nsnc3c2)cc1 | – | inactive and 2.91 µM (active) | – |
| CN(C)c1nc(Cc2ccc(NC(=O)c3ccc(C(F)(F)F)cc3)cc2)nc(N(C)C)c1CC(=O)O | – | inactive | – |
| CCCC1OC2C[C@@H]3[C@H]4CCC5=CC(=O)C=C[C@]5(C)[C@H]4C(O)C[C@]3(C)[C@]2(C(=O)CO)O1 (stereo partly drawn) | -19.1% (inactive) | – | – |
| O=C1Nc2ccc(I)cc2C1=Cc1cc(Br)c(O)c(Br)c1 | 7.66% (inactive) | – | – |
| CC(C)[C@H](O)C(=O)N[C@@H](C)C(=O)N[C@@H]1C(=O)N(C)CCc2ccccc21 | -8.79% (inactive) | – | – |
| COc1ccc2c(c1)c(C1=C(c3c[nH]c4ccccc34)C(=O)NC1=O)cn2CCCN(C)C | -8.81% (inactive) | – | – |
| NC(N)=Nc1nc(CSCCC(N)=NS(N)(=O)=O)cs1 | – | – | inactive |
| CCCCC[C@H](O)C=C[C@H]1[C@H](O)CC(=O)[C@H]1CCCCCCC(=O)O | 8.34% (inactive) | – | – |
| CNC(=O)[C@H](Cc1ccccc1)NC(=O)[C@H](CC(C)C)[C@H](CSc1cccs1)C(=O)NO | 0.565% (inactive) | – | – |
| Cc1ccc(C(=O)N(CCCN)[C@@H](c2oc3cc(Cl)ccc3c(=O)c2Cc2ccccc2)C(C)C)cc1 | – | 0.0833 µM (active) | – |
| c1ccc(CNc2nc(N3CCOc4ccccc43)nc3c2CCCC3)cc1 | -19% (inactive) | – | – |
| Nc1[nH]nc2nnc(-c3c(-c4ccccc4)nn4ccccc34)cc12 | – | inactive | – |
| CCC(=O)NCC[C@@H]1CCc2ccc3c(c21)CCO3 | -0.913% (inactive) | – | – |
| C[C@H](CCC(=O)O)[C@H]1CC[C@H]2[C@H]3[C@@H](CC[C@]12C)[C@@]1(C)CC[C@@H](O)C[C@H]1C[C@@H]3O | -12.8% (inactive) | – | – |

Assay: NS1 protein of Zika virus - qHTS assay to identify small molecule inhibitors in human HEK 293 cells (AID 1347053); further: nearly all actives have a fitted effect of over 55% in size;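 on activity change, negative = inhibition: plate controls were infected untreated cells for no effect and uninfected cells for full effect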
Conditions: HEK293 ZIKV MR766 infection, NS1 TR-FRET, 24 h; series mostly up to 46.1 µM; activity change, negative = inhibition: at the top concentration
Summary of the method: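 HEK 293; 20 h pre-culture, 37 C/5% CO2; cpd 1 h pre-infection; ZIKV MR766, MOI = 0.5, 24 h, 37 C; TR-FRET NS1 readout (two anti-NS1 Abs); norm. to no-virus vs infected.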

| Compound | Potency | activity change, negative = inhibition |
| --- | --- | --- |
| COc1ccc(-c2ccc3ncc4c(c3c2)n(-c2ccc(N3CCNCC3)c(C(F)(F)F)c2)c(=O)n4C)cn1 | 6.62 µM (active) | – |
| CCCCN(CCCC)CC(O)c1cc(Cl)cc2c1-c1ccc(Cl)cc1C2=Cc1ccc(Cl)cc1 (stereo not drawn) | – | -0.629% (inactive) |
| CC(C)(F)C[C@H](N[C@@H](c1ccc(-c2ccc(S(C)(=O)=O)cc2)cc1)C(F)(F)F)C(=O)NC1(C#N)CC1 | – | 8.7% (inactive) |
| Cc1cc(NC(=O)Nc2ccc(N(C)C)cc2)c2cc(F)cc(F)c2n1 | – | 17.1% (inactive) |
| COc1nccc(-c2c(-c3ccc(F)cc3)ncn2C2CCNCC2)n1 | – | 0.102% (inactive) |
| C=C1c2cccc(O)c2C(O)=C2C(=O)[C@@]3(O)C(O)=C(C(N)=O)C(=O)[C@@H](N(C)C)[C@@H]3[C@@H](O)[C@H]12 | – | 11.2% (inactive) |
| COc1ccc(-c2oc3c(CC=C(C)C)c(O)cc(O)c3c(=O)c2O)cc1 | – | 4.17% (inactive) |
| Cc1cc(C(C)Nc2ccccc2)c2nc(N3CCOCC3)cc(=O)n2c1 (stereo not drawn) | – | -1.7% (inactive) |
| O=C(O)C1=CC(O)C(O)[C@H](O)C1 (stereo partly drawn) | – | 6.9% (inactive) |
| CC(C)(CO)[C@@H](O)C(=O)NCCC(=O)O | – | 1.66% (inactive) |
| CC(C)(OCc1nn(Cc2ccccc2)c2ccccc12)C(=O)O | – | 4.95% (inactive) |
| NS(=O)(=O)c1cc(Cl)c(Cl)c(S(N)(=O)=O)c1 | – | -1.75% (inactive) |
| COc1cc2ncnc(Nc3cc(Br)c(O)c(Br)c3)c2cc1OC | – | 15.6% (inactive) |
| CCOC(=O)N1CCN([N+]([O-])=NOc2cc(ON=[N+]([O-])N3CCN(C(=O)OCC)CC3)c([N+](=O)[O-])cc2[N+](=O)[O-])CC1 | – | 2.58% (inactive) |
| CCC=CC[C@H]1C(=O)CC[C@@H]1CC(=O)OC | – | -3.71% (inactive) |
| N[C@@H](CC(=O)N1CCn2c(nnc2C(F)(F)F)C1)Cc1cc(F)c(F)cc1F | – | 0.906% (inactive) |
| CCCCOCCOc1nc(-c2ccc(C(=O)O)c(F)c2)sc1C | – | -10.1% (inactive) |
| CN[C@@H](C)[C@H]1[C@H](O)C[C@@]2(C)[C@@H]3CC[C@H]4C(C)(C)[C@@H](NC)CC[C@@]45C[C@@]35CC[C@]12C | – | -1.69% (inactive) |

| Compound | Potency | activity change, negative = inhibition |
| --- | --- | --- |
| NC[C@H]1O[C@H](O[C@@H]2[C@@H](O)[C@@H](O[C@H]3O[C@H](CO)[C@@H](O)[C@H](N)[C@@H]3O)[C@H](N)C[C@@H]2N)[C@H](O)[C@@H](O)[C@H]1O | – | 9.57% (inactive) |
| OC1CCC(Nc2ncc3nc(Nc4c(F)cc(F)cc4F)n([C@@H]4CCOC4)c3n2)CC1 (stereo partly drawn) | – | 4.13% (inactive) |
| CC=C1C2C=C(C)CC1(N)c1ccc(=O)[nH]c1C2 (stereo not drawn) | – | 1.16% (inactive) |
| CC(C)CN(C[C@H](O)[C@H](Cc1ccccc1)NC(=O)O[C@H]1CCOC1)S(=O)(=O)c1ccc(N)cc1 | – | 4.65% (inactive) |
| Cc1ccc(S(=O)(=O)Nc2nc3ccccc3nc2Nc2ccc3nsnc3c2)cc1 | – | 24% [at 20.1 µM] (inactive) |
| CN(C)c1nc(Cc2ccc(NC(=O)c3ccc(C(F)(F)F)cc3)cc2)nc(N(C)C)c1CC(=O)O | – | 2.19% (inactive) |
| CCCC1OC2C[C@@H]3[C@H]4CCC5=CC(=O)C=C[C@]5(C)[C@H]4C(O)C[C@]3(C)[C@]2(C(=O)CO)O1 (stereo partly drawn) | – | -15% (inactive) |
| O=C1Nc2ccc(I)cc2C1=Cc1cc(Br)c(O)c(Br)c1 | – | -14.4% (inactive) |
| CC(C)[C@H](O)C(=O)N[C@@H](C)C(=O)N[C@@H]1C(=O)N(C)CCc2ccccc21 | – | 3.69% (inactive) |
| COc1ccc2c(c1)c(C1=C(c3c[nH]c4ccccc34)C(=O)NC1=O)cn2CCCN(C)C | – | 20.1% (inactive) |
| NC(N)=Nc1nc(CSCCC(N)=NS(N)(=O)=O)cs1 | – | 0.881% (inactive) |
| CCCCC[C@H](O)C=C[C@H]1[C@H](O)CC(=O)[C@H]1CCCCCCC(=O)O | – | -4.81% (inactive) |
| CNC(=O)[C@H](Cc1ccccc1)NC(=O)[C@H](CC(C)C)[C@H](CSc1cccs1)C(=O)NO | – | -8.12% (inactive) |
| Cc1ccc(C(=O)N(CCCN)[C@@H](c2oc3cc(Cl)ccc3c(=O)c2Cc2ccccc2)C(C)C)cc1 | 10.5 µM (active) | – |
| c1ccc(CNc2nc(N3CCOc4ccccc43)nc3c2CCCC3)cc1 | – | 1.76% (inactive) |
| Nc1[nH]nc2nnc(-c3c(-c4ccccc4)nn4ccccc34)cc12 | – | 51.9% (inactive) |
| CCC(=O)NCC[C@@H]1CCc2ccc3c(c21)CCO3 | – | 5.83% (inactive) |
| C[C@H](CCC(=O)O)[C@H]1CC[C@H]2[C@H]3[C@@H](CC[C@]12C)[C@@]1(C)CC[C@@H](O)C[C@H]1C[C@@H]3O | – | 6.8% (inactive) |
